Test results as given in PubChem BioAssay AID686979 (National Center for Advancing Translational Sciences (NCATS), 2013).
Hit rate of the full screen: of about 420,000 compounds, about 50,000 (12%) were called active. Another 26% or so got no clear call; they are omitted. Calls come from the whole dose curve; as a rule, active = well fitted inhibition curve with a large enough effect; inconclusive = small, poorly fitted or top-dose-only effect; inactive = flat fitted curve, though single readings scatter. The list comes from a sample in which actives are over-represented; it also holds similar structures and randomly drawn compounds.

Test: qHTS for Inhibitors of human tyrosyl-DNA phosphodiesterase 1 (TDP1): qHTS in cells in presence of CPT; note: nearly all actives have a fitted effect of over 55% in size
Settings: chicken DT40 Tdp1-/-;hTDP1 cells + 20 nM CPT, ATP luminescence, 48 h; series mostly up to 46.2 µM; activity change, negative = growth inhibition: at the top concentration
How it was run: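 Chicken DT40 Tdp1-/- cells complemented with human TDP1, 400 cells/well, exposed to compounds plus 20 nM camptothecin for at least 48 h at 37 C; viability read as ATP content by CellTiter-Glo luminescence.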
% is set by controls: 0 for no effect and ±100 for the full control effect; potency is the fitted concentration of half-maximal effect.

**Q.** For `COc1ccc(C(O)C(O)(C(=O)OC(C)C)c2ccc(C)cc2)cc1` (stereo unspecified), which “activity change, negative = growth inhibition” value is on record?
**A.** -4.68% (inactive)

**Q.** With `CS(=O)(=O)Nc1ccc(C(=O)N2CCCC2)cc1` as the molecule, how does the “activity change, negative = growth inhibition” value read?
**A.** 12.6% (inactive)

**Q.** Which “activity change, negative = growth inhibition” value does the source give for `O=C(c1cc(-c2ccc(F)cc2)on1)N1CCN(c2ccc(F)cc2)CC1` here?
**A.** 3.72% (inactive)

**Q.** With `CCNC(=O)CCc1nc(-c2ccc(C(C)(C)C)cc2)no1` as the molecule, how does the Potency read?
**A.** 16.4 µM (active)

**Q.** With `CC(=O)Nc1ccc(OCC(O)CN2CCN(c3ccccc3Cl)CC2)cc1` (stereo unspecified) as the molecule, how does the “activity change, negative = growth inhibition” value read?
**A.** -10.6% (inactive)

**Q.** For `Cc1cccc(NC(=S)NC(=O)c2ccc(Br)o2)c1`, which “activity change, negative = growth inhibition” value is on record?
**A.** 0.885% (inactive)

**Q.** Which “activity change, negative = growth inhibition” value does the source give for `COc1ccccc1-c1nnc(-c2ccc(F)cc2)o1` here?
**A.** 6.98% (inactive)

**Q.** With `COc1cccc(NC(=O)N2CCCC2C(=O)NC2CCCCC2)c1` (stereo unspecified) as the molecule, how does the “activity change, negative = growth inhibition” value read?
**A.** 6% (inactive)

**Q.** With `CSc1nc(-c2ccccc2Cl)nc2c1Cc1c(CO)cnc(C)c1O2` as the molecule, how does the Potency read?
**A.** 14.6 µM (active)

**Q.** With `CCOc1ccc(S(=O)(=O)NCCC(=O)NCC2CCCO2)cc1` (stereo unspecified) as the molecule, how does the “activity change, negative = growth inhibition” value read?
**A.** 4.72% (inactive)

**Q.** Which Potency does the source give for `N#Cc1cccc(Nc2c3c(nc4ccccc24)CCCC3)c1` here?
**A.** 18.4 µM (active)

**Q.** With `O=C(NCC1CCCO1)/C(=C/c1ccc(Cl)cc1)NC(=O)c1ccccc1` (stereo unspecified) as the molecule, how does the “activity change, negative = growth inhibition” value read?
**A.** -17.3% (inactive)

**Q.** Which “activity change, negative = growth inhibition” value does the source give for `CCOc1ccc(S(=O)(=O)NCCC(=O)NCC(C)(C)N2CCOCC2)cc1` here?
**A.** 5.12% (inactive)

**Q.** Which Potency does the source give for `O=S1(=O)CCC(NC(=S)SCc2ccccc2Br)C1` (stereo unspecified) here?
**A.** 8.2 µM (active)

**Q.** Which “activity change, negative = growth inhibition” value does the source give for `O=C(Nc1nc(-c2ccc(-c3ccccc3)cc2)cs1)c1cnccn1` here?
**A.** -2.66% (inactive)

**Q.** Which “activity change, negative = growth inhibition” value does the source give for `O=C(c1ccc(CN2CCOCC2)cc1)N1CCN(c2ccccc2F)CC1` here?
**A.** 8.09% (inactive)

**Q.** With `Cc1ccc(C2Nc3cccc4cccc(c34)N2)cc1` as the molecule, how does the Potency read?
**A.** 2.59 µM (active)

**Q.** With `CC[C@]12c3[nH]c4ccc(Cl)cc4c3CCN1C(=O)[C@@H](CC(=O)NCCN1CCOCC1)C[C@@H]2C(=O)N1CCN(C(=O)C2CC2)CC1` as the molecule, how does the “activity change, negative = growth inhibition” value read?
**A.** -14.3% (inactive)

**Q.** With `COC(=O)CCCC1=CC2=C(c3ccccc3)C(=O)C(C)(OC(=O)C3CCCC3)C(=O)C2=CN1c1ccc(OC)cc1` (stereo unspecified) as the molecule, how does the Potency read?
**A.** 20.6 µM (active)

**Q.** With `CC1CCN(C(=O)COC(=O)c2cc(=O)[nH]c3ccccc23)CC1` as the molecule, how does the “activity change, negative = growth inhibition” value read?
**A.** -12.6% (inactive)

**Q.** Which “activity change, negative = growth inhibition” value does the source give for `COCCNC(=O)CSc1c(C)cnc2c1c(=O)n(C)c(=O)n2C` here?
**A.** 6.75% (inactive)

**Q.** Which “activity change, negative = growth inhibition” value does the source give for `CCOC(=O)C1CCCN(CC(=O)Nc2cc(C)c3c(=O)oc4ccccc4c3n2)C1` (stereo unspecified) here?
**A.** 0.0764% (inactive)

**Q.** Which “activity change, negative = growth inhibition” value does the source give for `CCN(CC)CC(=O)Nc1nn(-c2ccccc2)nc1C(N)=O` here?
**A.** -6.91% (inactive)

**Q.** Which “activity change, negative = growth inhibition” value does the source give for `Cn1c(SCC(=O)Nc2nccs2)nnc1-c1cccnc1` here?
**A.** -11.3% (inactive)

**Q.** For `COc1ccccc1C(=O)Nc1ccc(Nc2ccccc2)cc1`, which “activity change, negative = growth inhibition” value is on record?
**A.** 22.7% (inactive)

**Q.** Which “activity change, negative = growth inhibition” value does the source give for `Clc1ccc(C2CC(c3cccs3)n3ncnc3N2)cc1Cl` (stereo unspecified) here?
**A.** -15.9% (inactive)

**Q.** Which Potency does the source give for `C=C1C(=O)[C@]23C[C@H]1CCC2[C@@]1(C)C(C[C@@H]3O)[C@](C)(C(=O)O)CC[C@@H]1O` (stereo partly specified) here?
**A.** 1.84 µM (active)

**Q.** Which “activity change, negative = growth inhibition” value does the source give for `CC1CCN(S(=O)(=O)c2ccc3c(c2)n(C)c(=O)n3C)CC1` here?
**A.** 0.293% (inactive)

**Q.** With `Cc1ccc(CNC(=O)C2CCCN2S(=O)(=O)c2ccc3c(c2)C(C)(C)C(=O)N3C)cc1` (stereo unspecified) as the molecule, how does the “activity change, negative = growth inhibition” value read?
**A.** -4.08% (inactive)

**Q.** With `COc1ccc(C)cc1N(CC(=O)N1CCCC1)S(=O)(=O)c1ccccc1` as the molecule, how does the “activity change, negative = growth inhibition” value read?
**A.** 10% (inactive)

**Q.** For `Cc1ccc2nc(-c3ccncc3)cc(C(=O)Nc3ccc4c(c3)OCCO4)c2c1`, which Potency is on record?
**A.** 18.4 µM (active)

**Q.** With `O=C(O)CC12CC3CC(C1)CC(n1ncc(NCc4ccc(F)cc4)c(Cl)c1=O)(C3)C2` as the molecule, how does the “activity change, negative = growth inhibition” value read?
**A.** 2.86% (inactive)

**Q.** Which activity change, negative = growth inhibition does the source give for `Cc1cccc(CNC(=O)c2cnn(-c3nccc(-c4ccccc4F)n3)c2C2CC2)n1` here?
**A.** -0.952% [at 9.04 µM] (inactive)

**Q.** For `CCCCc1nn2c(=O)cc(COC(=O)c3ccc(NC(=O)c4ccccc4C)cc3)nc2s1`, which Potency is on record?
**A.** 20.6 µM (active)

**Q.** For `CN(C)c1ccc(/C=c2\[nH]c(=O)/c(=C/c3ccc(N(C)C)cc3)[nH]c2=O)cc1`, which “activity change, negative = growth inhibition” value is on record?
**A.** -29.3% (inactive)

**Q.** With `NC(=O)N1CCc2ccccc21` as the molecule, how does the “activity change, negative = growth inhibition” value read?
**A.** -8.45% (inactive)

**Q.** For `CC(=O)NC(=S)NNC(=O)c1ccc(Br)cc1`, which Potency is on record?
**A.** 6.51 µM (active)

**Q.** Which “activity change, negative = growth inhibition” value does the source give for `CC1CC(C)(C)CC2(C1)NC(=O)N(CC(=O)Nc1nccs1)C2=O` (stereo unspecified) here?
**A.** 1.24% (inactive)

**Q.** Which “activity change, negative = growth inhibition” value does the source give for `Cc1cccc(NC(=O)CCN2CC(C)CC(C)C2)c1` (stereo unspecified) here?
**A.** -19.3% (inactive)

**Q.** With `COc1ccc(NC(=O)CCS(=O)(=O)c2cc3c(cc2Cl)NC(=O)CO3)cc1OC` as the molecule, how does the “activity change, negative = growth inhibition” value read?
**A.** -12.9% (inactive)

**Q.** For `CCCCN(CCCC)CC(O)Cn1c2ccccc2c(=O)c2ccccc21` (stereo unspecified), which “activity change, negative = growth inhibition” value is on record?
**A.** -27% (inactive)

**Q.** Which “activity change, negative = growth inhibition” value does the source give for `CCC(=O)N(Cc1ccccc1)c1ccccn1` here?
**A.** -1.38% (inactive)

**Q.** For `O=c1[nH]n(-c2ccc([N+](=O)[O-])cc2)c(=O)c2ccccc12`, which “activity change, negative = growth inhibition” value is on record?
**A.** -3.34% (inactive)

**Q.** Which Potency does the source give for `C=C1C(=O)C23C(O)C1CCC2[C@]12COC3(O)C(O)C1C(C)(C)CC[C@H]2O` (stereo partly specified) here?
**A.** 3.26 µM (active)

**Q.** For `Cc1nnc(Sc2nc3c(c(=O)[nH]c(=O)n3C)n2Cc2ccccc2)s1`, which “activity change, negative = growth inhibition” value is on record?
**A.** 0.541% (inactive)

**Q.** With `Cc1nc2c(-c3ccccc3)c(C)[nH]n2c(=O)c1Cl` as the molecule, how does the “activity change, negative = growth inhibition” value read?
**A.** -0.299% (inactive)

**Q.** With `CNc1nc(=O)n(C2CCCO2)cc1C` (stereo unspecified) as the molecule, how does the “activity change, negative = growth inhibition” value read?
**A.** -11.7% (inactive)

**Q.** Which “activity change, negative = growth inhibition” value does the source give for `CCNC(=O)N1CCNC(=O)C1CC(=O)Nc1ccc(C(=O)OCC)cc1` (stereo unspecified) here?
**A.** 5.76% (inactive)

**Q.** Which Potency does the source give for `O=C(NCc1ccc(Cl)cc1)C1CCN(S(=O)(=O)c2cccs2)CC1` here?
**A.** 11.6 µM (active)

**Q.** Which “activity change, negative = growth inhibition” value does the source give for `O=C(c1ccccc1Cl)N(Cc1ccccc1F)N1C(=O)CCCC1=O` here?
**A.** 1.6% (inactive)

**Q.** Which Potency does the source give for `COc1ccc(-c2nnc(SCC(=O)NC3CCCCC3)o2)cc1OC` here?
**A.** 20.6 µM (active)
